Nine compounds from PubChem BioAssay (NCI) can be followed below.

The nature of experiment [1]: NCI Yeast Anticancer Drug Screen. Data for the rad50 strain (AID 155).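 Note: 0% = growth of vehicle-only cultures of the same strain.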 Conditions: S. cerevisiae rad50 strain growth inhibition, active compounds read high. In outline: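 Relative growth inhibition (compound vs vehicle) was measured in yeast with a defined repair-gene alteration.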
Experiment [2] in a line: NCI Yeast Anticancer Drug Screen. Data for the mec2-1 strain (AID 157). Conditions: S. cerevisiae mec2-1 strain, active compounds read high. In outline: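 Each compound was tested on mec2-1 yeast, a strain altered in DNA damage repair or cell cycle control. Growth inhibition is reported relative to vehicle.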
A short description of experiment [3]: NCI Yeast Anticancer Drug Screen. Data for the sgs1 mgt1 strain (AID 161).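 Note: 0% = growth of cultures given vehicle only.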 The note with it: S. cerevisiae sgs1 mgt1 strain, active compounds read high. In outline:
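Test agents were incubated with a DNA-repair-mutant yeast strain. Growth was then read and compared against vehicle-treated controls.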

A short description of experiment [4]: NCI Yeast Anticancer Drug Screen. Data for the cln2 rad14 strain (AID 165).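 Note: 0% = growth equal to vehicle treated cultures.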 Conditions: S. cerevisiae cln2 rad14 strain, active compounds read high. In outline: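 Test compounds were added to cln2 rad14 yeast cultures; inhibition of growth was then determined by comparison with vehicle treatment.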
Experiment [5] can be described thus: NCI Yeast Anticancer Drug Screen. Data for the bub3 strain (AID 167). Conditions: S. cerevisiae bub3 mutant strain, active compounds read high. In outline:
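Screening used yeast with an engineered genetic alteration affecting cell cycle control. Compound-exposed cultures were compared with vehicle cultures, and reduced growth was taken as inhibition.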

Experiment [6] can be described thus: NCI Yeast Anticancer Drug Screen. Data for the mlh1 rad18 strain (AID 175). Conditions: S. cerevisiae mlh1 rad18 strain growth inhibition, active compounds read high. In outline:
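Inhibition values reflect reduced growth of mutant yeast versus vehicle-treated controls following compound exposure; the mutations affect DNA damage repair.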

Setting [7] is: at 5.0 µM (retest, dose inferred, filed as 0.5).
Where [8] appears, read: at 50.0 µM (retest, dose inferred, filed as 5.0).

Compounds without any hit were thinned out: in the full panel of roughly 79,000, 15% have a hit. A number with no mark means an inactive call. Active and inactive are the calls of the source. Cut-off read from the data, not from the text of the source: active = growth inhibition above about 70%; inactive = the rest.

For `ClCc1ccccc1Cc1ccccc1`, the growth inhibition in experiment [1] (setting [7]) is 18%; in experiment [1] (setting [8]), 82% (active); in experiment [1] (at 50.0 µM), 98.6% (active); in experiment [2] (setting [7]), 21%; in experiment [2] (setting [8]) it was 63%; in experiment [2] (at 50.0 µM) it was 95.2% (active). Besides, the growth inhibition in experiment [3] (setting [7]) is 27%; in experiment [3] (setting [8]), 83% (active); in experiment [3] (at 50.0 µM) it was 97.8% (active); in experiment [4] (setting [7]), -1%; in experiment [4] (setting [8]), 35%; in experiment [4] (at 50.0 µM) it was 94.5% (active). Besides, the growth inhibition in experiment [5] (setting [7]) was -5%; in experiment [5] (setting [8]), 58%; in experiment [5] (at 50.0 µM), 97.6% (active); in experiment [6] (setting [7]), 35%; in experiment [6] (setting [8]) it was 85% (active); in experiment [6] (at 50.0 µM) it was 98% (active).

With `NC1=C(O)C(=O)C(c2c3ccccc3cc3ccccc23)O1` (configuration not stated), the growth inhibition is 16% in experiment [1] (setting [7]); 98% (active) in experiment [1] (setting [8]); 98.2% (active) in experiment [1] (at 50.0 µM); 17% in experiment [2] (setting [7]); 98% (active) in experiment [2] (setting [8]); 98% (active) in experiment [2] (at 50.0 µM). For the same compound, the growth inhibition was 8% in experiment [3] (setting [7]); 98% (active) in experiment [3] (setting [8]); 97.8% (active) in experiment [3] (at 50.0 µM); 7% in experiment [4] (setting [7]); 95% (active) in experiment [4] (setting [8]); 95.9% (active) in experiment [4] (at 50.0 µM). In addition, the growth inhibition in experiment [5] (setting [7]) was 16%; in experiment [5] (setting [8]) it was 98% (active); in experiment [5] (at 50.0 µM), 97.3% (active); in experiment [6] (setting [7]), 4%; in experiment [6] (setting [8]) it was 98% (active); in experiment [6] (at 50.0 µM), 97.5% (active).

On to `CN(O)C(=S)c1ccccc1`, for which the growth inhibition was 50% in experiment [1] (setting [7]); 87% (active) in experiment [1] (setting [8]); 91.7% (active) in experiment [1] (at 50.0 µM); 43% in experiment [2] (setting [7]); 73% (active) in experiment [2] (setting [8]); 93.3% (active) in experiment [2] (at 50.0 µM). In addition, the growth inhibition is 55% in experiment [3] (setting [7]); 99% (active) in experiment [3] (setting [8]); 92.5% (active) in experiment [3] (at 50.0 µM); 41% in experiment [4] (setting [7]); 99% (active) in experiment [4] (setting [8]); 89.6% (active) in experiment [4] (at 50.0 µM). For the same compound, the growth inhibition in experiment [5] (setting [7]) was 95% (active); in experiment [5] (setting [8]), 99% (active); in experiment [5] (at 50.0 µM) it was 91.8% (active); in experiment [6] (setting [7]), 36%; in experiment [6] (setting [8]) it was 67%; in experiment [6] (at 50.0 µM), 86.7% (active).

Turning to `S=c1c2cn[nH]c2nc2scc(-c3ccc(Cl)cc3)n12`, the growth inhibition in experiment [1] (setting [7]) was 1%; in experiment [1] (setting [8]), 98% (active); in experiment [1] (at 50.0 µM), 45.4%; in experiment [2] (setting [7]), -29%; in experiment [2] (setting [8]) it was 97% (active); in experiment [2] (at 50.0 µM), 49.7%. Also, the growth inhibition in experiment [3] (setting [7]) was -27%; in experiment [3] (setting [8]), 98% (active); in experiment [3] (at 50.0 µM) it was 65.9%; in experiment [4] (setting [7]) it was 24%; in experiment [4] (setting [8]) it was 98% (active); in experiment [4] (at 50.0 µM), 33.9%. In addition, the growth inhibition in experiment [5] (setting [7]) was -4%; in experiment [5] (setting [8]), 97% (active); in experiment [5] (at 50.0 µM) it was 49%; in experiment [6] (setting [7]) it was 11%; in experiment [6] (setting [8]) it was 97% (active); in experiment [6] (at 50.0 µM), 30.6%.

For `CC(C)(Br)C(Br)C(=O)C(Br)C(C)(C)Br` (configuration not stated), the growth inhibition is -1% in experiment [1] (setting [7]); 8% in experiment [1] (setting [8]); 52.2% in experiment [1] (at 50.0 µM); -2% in experiment [2] (setting [7]); 26% in experiment [2] (setting [8]); 48.6% in experiment [2] (at 50.0 µM). The growth inhibition in experiment [3] (setting [7]) was -4%; in experiment [3] (setting [8]), 31%; in experiment [3] (at 50.0 µM) it was 63.6%; in experiment [4] (setting [7]) it was -2%; in experiment [4] (setting [8]) it was 15%; in experiment [4] (at 50.0 µM) it was -7.9%. Further, the growth inhibition is -2% in experiment [5] (setting [7]); 40% in experiment [5] (setting [8]); 19.6% in experiment [5] (at 50.0 µM); -1% in experiment [6] (setting [7]); 31% in experiment [6] (setting [8]); 69% in experiment [6] (at 50.0 µM).

As to `CCCCCCCCCCCCCCCCCC[N+]1(CC)CCCCC1`, the growth inhibition in experiment [1] (setting [7]) was 99% (active); in experiment [1] (setting [8]), 99% (active); in experiment [1] (at 50.0 µM), 90.3% (active); in experiment [2] (setting [7]), 99% (active); in experiment [2] (setting [8]), 99% (active); in experiment [2] (at 50.0 µM), 91.2% (active). In addition, the growth inhibition is 99% (active) in experiment [3] (setting [7]); 99% (active) in experiment [3] (setting [8]); 91.5% (active) in experiment [3] (at 50.0 µM); 99% (active) in experiment [4] (setting [7]); 99% (active) in experiment [4] (setting [8]); 90.2% (active) in experiment [4] (at 50.0 µM). Besides, the growth inhibition in experiment [5] (setting [7]) was 99% (active); in experiment [5] (setting [8]), 99% (active); in experiment [5] (at 50.0 µM), 90.4% (active); in experiment [6] (setting [7]), 99% (active); in experiment [6] (setting [8]), 99% (active); in experiment [6] (at 50.0 µM), 89.2% (active).

For `CCC[CH2][Sn]([CH2]CCC)([O]C(=O)c1cc(F)ccc1F)[O]C(=O)c1cc(F)ccc1F`, the growth inhibition is 42% in experiment [1] (setting [7]); 42% in experiment [1] (setting [8]); 84.1% (active) in experiment [1] (at 50.0 µM); 25% in experiment [2] (setting [7]); 25% in experiment [2] (setting [8]); 83.6% (active) in experiment [2] (at 50.0 µM). Moreover, the growth inhibition was 33% in experiment [3] (setting [7]); 33% in experiment [3] (setting [8]); 73.1% (active) in experiment [3] (at 50.0 µM); 13% in experiment [4] (setting [7]); 13% in experiment [4] (setting [8]); 70.4% (active) in experiment [4] (at 50.0 µM). Besides, the growth inhibition in experiment [5] (setting [7]) is 22%; in experiment [5] (setting [8]), 22%; in experiment [5] (at 50.0 µM), 79.2% (active); in experiment [6] (setting [7]), 20%; in experiment [6] (setting [8]), 20%; in experiment [6] (at 50.0 µM), 78.2% (active).

Take `CN(C)CCN(C)N=Nc1c(-c2ccc(Cl)cc2)n[nH]c1C(F)(F)F`: the growth inhibition in experiment [1] (setting [7]) was 98% (active); in experiment [1] (setting [8]) it was 99% (active); in experiment [1] (at 50.0 µM), 98.8% (active); in experiment [2] (setting [7]), 99% (active); in experiment [2] (setting [8]) it was 99% (active); in experiment [2] (at 50.0 µM), 99.7% (active). For the same compound, the growth inhibition in experiment [3] (setting [7]) is 99% (active); in experiment [3] (setting [8]) it was 99% (active); in experiment [3] (at 50.0 µM), 99.4% (active); in experiment [4] (setting [7]) it was 99% (active); in experiment [4] (setting [8]) it was 99% (active); in experiment [4] (at 50.0 µM), 99.3% (active). Also, the growth inhibition in experiment [5] (setting [7]) is 99% (active); in experiment [5] (setting [8]), 99% (active); in experiment [5] (at 50.0 µM) it was 96% (active); in experiment [6] (setting [7]) it was 99% (active); in experiment [6] (setting [8]), 99% (active); in experiment [6] (at 50.0 µM) it was 99.5% (active).

Consider `Cc1cc(N=O)c(NO)cc1C`, for which the growth inhibition is 3% in experiment [1] (setting [7]); 29% in experiment [1] (setting [8]); 95.8% (active) in experiment [1] (at 50.0 µM); 16% in experiment [2] (setting [7]); 29% in experiment [2] (setting [8]); 79.7% (active) in experiment [2] (at 50.0 µM). Also, the growth inhibition is 6% in experiment [3] (setting [7]); 22% in experiment [3] (setting [8]); 79.7% (active) in experiment [3] (at 50.0 µM); 2% in experiment [4] (setting [7]); 16% in experiment [4] (setting [8]); 65.7% in experiment [4] (at 50.0 µM). Further, the growth inhibition in experiment [5] (setting [7]) is 28%; in experiment [5] (setting [8]), 61%; in experiment [5] (at 50.0 µM) it was 92.5% (active); in experiment [6] (setting [7]), 18%; in experiment [6] (setting [8]), 81% (active); in experiment [6] (at 50.0 µM), 88.8% (active).
